From PubChem BioAssay (NCI)
The panel holds about 83,000 compounds, 20% with a hit somewhere; the sample as a whole holds those more often.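 Cells were grown in 96-well plates and exposed to the test compound at a single concentration for 48 hours; results are reported as percent growth, with values below 10 considered active.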 Calls of active or inactive are those of the source.

Each molecule was assayed on MCF7 breast (assay: NCI-60 one-dose screen, 48 h (100 = growth as untreated, 0 = no growth, -100 = all killed)). Conditions: 10 µM unless noted.
With `Cc1cccc2c1NC(=O)C2(c1ccc(O)cc1)c1ccc(O)cc1` the growth was 1.54% (active). For `Cc1ccc(Cl)cc1Nc1nc(C(F)(F)F)ccc1C(=O)N/N=C/c1cccnc1`, the growth was 11.7% (inactive). `C=CCc1c2c(c(OC)c3ccoc13)C(=O)/C(=C/c1ccccc1OC)O2` was tested, and the growth was 32.6% (inactive). In the case of `COC(=O)c1cc(-c2ccc(S(C)(=O)=O)cc2)[nH]c1N/N=C/c1c(Cl)cccc1Cl`, the growth is reported as -5.62% (active). With `Cn1cc(-c2csc(-c3c[nH]c4ccc(Br)cc34)n2)c2cnccc21` the growth was -68.6% (active). With `O=C(N/N=C/c1ccc(F)cc1)c1ccc(C(F)(F)F)nc1Nc1cccc(C(F)(F)F)c1` the growth was -18.6% (active). In the case of `N#Cc1c(N)nnn1Cc1cc(=O)oc2c1ccc1ccccc12`, the growth is reported as 92.6% (inactive). With `CN(CCOc1ccc(C#N)cc1)CCOc1ccc(C#N)cc1` the growth was 211% (inactive). With `CCOc1nc(-c2ccccc2)cc2c(O)c(C(=O)NN)[nH]c(=O)c12` the growth was 127% (inactive). `COC(=O)c1c2c(c(C)[n+]([O-])c1C)C(=O)C=C(NCc1ccc(OC)cc1)C2=O` was tested, and the growth was -55.1% (active). With `CCCCN1C(=O)/C(=c2\sc3n(c2=O)C2C(NN=3)N(CC)C(=O)N2CC)c2ccccc21` (stereo not given) the growth was 5.32% (active). In the case of `Nc1ncnc2c1N=C(c1ccc3c(c1)OCO3)CC(c1ccc([N+](=O)[O-])cc1)N2` (stereo not given), the growth is reported as 63.2% (inactive). `COC(=O)c1c2c(c(C)[n+]([O-])c1C)C(=O)C=C(NCc1ccc(Br)cc1)C2=O` was tested, and the growth was -56.9% (active). With `COc1ccc(C(=S)N2CCN(c3ccccc3Cl)CC2)cc1OC` the growth was 106% (inactive). In the case of `CCOC(=O)c1nc(Nc2ccc(NC(=O)Nc3ccc(F)cc3)cc2)c2ccccc2n1`, the growth is reported as 96.5% (inactive). `CC(C)n1cnc2c(=S)nc[nH]c21` was tested, and the growth was 106% (inactive). For `COc1cc(-c2cc(-c3ccc(N(C)C)cc3)nc(N3CCC(O)CC3)c2C#N)cc(OC)c1OC`, the growth was 0.557% (active). For `O=C(c1ccc(-c2ccccc2)cc1)c1ccc([N+](=O)[O-])cc1`, the growth was 95.9% (inactive). For `O=C(Nc1cccc([N+](=O)[O-])c1)c1cc2ccccc2cc1O`, the growth was -4.92% (active). In the case of `O=C1c2cccc(NCCN=Cc3cc(O)ccc3O)c2C(=O)c2c(NCCN=Cc3cc(O)ccc3O)cccc21`, the growth is reported as -59.6% (active). `CN(Cc1ccc(C(F)(F)F)cc1)CC(O)C(=O)Nc1ccc(Cl)cc1` (stereo not given) was tested, and the growth was -23.4% (active). For `O=[N+]([O-])c1ccc(N/N=C(/C(=N/Nc2ccc([N+](=O)[O-])cc2)c2ccccc2)c2ccccc2)cc1`, the growth was 60.2% (inactive). `Cc1c(-n2nnc(-c3nc4ccccc4s3)c2N)c(=O)n(-c2ccccc2)n1C` was tested, and the growth was 90.6% (inactive). In the case of `Cc1cc(N)c2cc(NC(=O)/C=C\c3ccccc3Cl)ccc2n1`, the growth is reported as -82.4% (active). In the case of `C=C1C(=O)O[C@H]2[C@H]1CC/C(COC(=O)CCSCCC(=O)OC/C1=C/CC[C@@]3(C)O[C@H]3[C@H]3OC(=O)C(=C)[C@@H]3CC1)=C\CC[C@@]1(C)O[C@@H]21`, the growth is reported as 9.43% (active). `COc1cc(CNS(=O)(=O)c2ccc(C)cc2)ccc1OCc1cn(-c2ccc(Br)cc2)nn1` was tested, and the growth was 88% (inactive). In the case of `CCn1c(SCC(=O)c2ccc(Br)cc2)nnc1-c1ccncc1`, the growth is reported as 92.6% (inactive). With `Cc1ccc(-n2c(=S)[nH]c3sc4c(c3c2=O)CCC(=O)C4)cc1` the growth was 14.7% (inactive). With `C#Cc1cccc(Nc2ncnc3ccc(-c4cnc(N)nc4)cc23)c1` the growth was 15.7% (inactive). With `CCCCN[C@H]1CC[C@@]2(C)[C@@H](CC[C@@]3(C)[C@H]2[C@H](O)C[C@H]2/C(=C(\CCC=C(C)C)C(=O)OC)[C@@H](OC(C)=O)C[C@@]23C)[C@@H]1C` the growth was 90.8% (inactive). With `Fc1cc(F)cc(C(c2c[nH]c3ccccc23)c2c[nH]c3ccccc23)c1` the growth was 110% (inactive). With `C#CCOc1cccc(Nc2ncnc3c(NC(=O)C=C)cccc23)c1` the growth was 16.4% (inactive). For `COc1cc(CNS(=O)(=O)c2ccc(C)cc2)ccc1OCc1cn(-c2ccc(F)cc2)nn1`, the growth was 85.9% (inactive). In the case of `CCc1ccc(C(=O)/C=C/C23c4ccccc4C(c4ccccc42)C2C(=O)NC(=O)C23)cc1` (stereo not given), the growth is reported as 16.6% (inactive). In the case of `Nc1ncnc2c1N=C(c1ccc(Cl)cc1)CC(c1ccc3c(c1)OCO3)N2` (stereo not given), the growth is reported as 81.2% (inactive). For `Cc1ccc(S(=O)(=O)N2CCCC2CO)cc1` (stereo not given), the growth was 91.3% (inactive). In the case of `CC(=O)Nc1nc2ccc(NS(=O)(=O)c3cccc4c(N(C)C)cccc34)cc2[nH]1`, the growth is reported as 22.4% (inactive). With `COC(C(=O)[C@@H](O)[C@@H](C)O)[C@@H]1Cc2cc3cc(O[C@H]4C[C@@H](O[C@H]5C[C@@H](O)[C@H](O)C(C)O5)[C@H](O)C(C)O4)c(C)c(O)c3c(O)c2C(=O)[C@H]1O[C@H]1C[C@@H](O[C@H]2C[C@@H](O[C@H]3C[C@@H](O)[C@H](OC)C(C)O3)[C@@H](O)C(C)O2)[C@H](O)C(C)O1` (stereo not given in full) the growth was 6.29% (active). `Cc1nn(-c2ccccc2)c(Oc2ccccn2)c1-c1nc2ccccc2s1` was tested, and the growth was 84% (inactive). With `CC(C)(C)n1cc(-c2ccnc(NCCNS(=O)(=O)c3cccc4ccccc34)c2)c(-c2cccc(F)c2)n1` the growth was -35% (active).
